Unmarked numbers belong to inactive results. Some of the results follow. The source made the active and inactive calls. Rule as the data show it, unless noted: active = inhibition above about 33%; inactive = the rest.
How the values were obtained:
[1] = StAR promoter reporter inhibitors, counter-screen for LRH-1 inverse agonist project, cell-based, luminescence, high throughput (AID 651611; in the data active = inhibition above about 28%); conditions: StAR promoter luciferase reporter counterscreen, at 3.6 µM, stronger effect = higher value
[2] = target: Nuclear receptor subfamily 5 group A member 2 (Homo sapiens) (UniProt O00482); test: NR5A2 activity suppression in reporter cells – cell-based, luminescence, confirmation (AID 651613; in the data active = inhibition above about 42%;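 also: HEK293T cells co-transfected with LRH-1 and StAR promoter luciferase reporter; 0% = vehicle wells and 100% = parental cells lacking receptor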); conditions: cell-based LRH-1 luciferase reporter, inverse agonism; at 3.6 µM; stronger effect = higher value
[3] = target: Steroidogenic factor 1 (Homo sapiens) (UniProt Q13285); test: inverse agonism at SF1 nuclear receptor – cell-based, luminescence, high throughput, counter-screen for LRH-1 inverse agonist project (AID 651614; in the data active = inhibition above about 44%;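 also: cells cotransfected with StAR promoter reporter and SF1 expression vector; 0% = vehicle on cells with receptor and 100% = vehicle on cells lacking receptor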); conditions: cell-based SF1 luciferase reporter, at 3.6 µM, stronger effect = higher value
[4] = compounds suppressing VP16-driven luciferase signal – cell-based, luminescence, high throughput, counter-screen for LRH-1 inverse agonist project (AID 651615); conditions: Gal4-VP16 luciferase reporter cells, at 3.6 µM, stronger effect = higher value
[5] = target: Nuclear receptor coactivator 1 (Homo sapiens) (UniProt Q15788); test: NCOA1 GAL4-fusion reporter inhibition – cell-based, luminescence, quadruplicate, confirmation (AID 588820;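 active = mean inhibition above 46.68%, the untreated control wells mean plus 3 SD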;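 also: 0% = DMSO wells and 100% = gossypol 36 µM treated wells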); conditions: HEK293 GAL4-SRC1 luciferase reporter, at 3.6 µM, stronger effect = higher value
[6] = repression of VP16-driven luciferase reporter – cell-based, luminescence, high throughput, counter-screen for SRC1 inhibitor project (AID 588824; in the data active = inhibition above about 25%); conditions: cell-based VP16 transactivation luciferase luminescence; at 3.6 µM; stronger effect = higher value
[7] = target: Receptor-interacting serine/threonine-protein kinase 2 (Homo sapiens) (UniProt O43353); test: inhibitors of RIPK2 association with NOD2 – fluorescence, CHO cells, BLA complementation, triplicate, confirmation (AID 624370;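 active = mean inhibition across replicates above a set limit taken from the earlier primary screen, cut at about 21% in these data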;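 also: 0% = DMSO-only wells and the high end = clavulanate BLA-blocked wells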); conditions: CCF4 FRET, at 4.98 µM, stronger effect = higher value
[8] = BLA reporter readout interference – cell-based, CHO-K1 CMV-bla, CCF4 FRET, fluorescence, artefact control for NOD2-RIPK2 interaction inhibitor project, confirmation (AID 624371;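 active = mean inhibition above the low-control mean inhibition plus three low-control SD, cut at about 11% in these data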;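 also: 0% = DMSO only wells and 100% = clavulanate high control wells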); conditions: CCF4 FRET ratio, counterscreen, at 4.98 µM, stronger effect = higher value
[9] = system: transactivating tegument protein VP16 (Human herpesvirus 1); test: compounds suppressing VP16-driven luciferase signal – cell-based, luminescence, single concentration, counter-screen for SRC2 inhibitor project (AID 652007; in the data active = inhibition above about 36%); conditions: cell-based VP16 transactivation luciferase reporter, at 8.9 µM, stronger effect = higher value
[10] = target: Nuclear receptor coactivator 2 (Homo sapiens) (UniProt Q15596); test: inhibition of GAL4-SRC2 driven luciferase expression – cell-based, luminescence, HEK293, triplicate, confirmation (AID 652008;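 active = mean inhibition above 46.5%, the solvent-only control mean plus 3 SD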;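 also: 0% = DMSO-treated cells and 100% = Gossypol at 36 µM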); conditions: HEK293 GAL4-SRC2 luciferase reporter, at 8.9 µM, stronger effect = higher value
[11] = target: Photoreceptor-specific nuclear receptor (Homo sapiens) (UniProt Q9Y5X4); test: retest of NR2E3-NCOR disrupting agonists – cell-based, luminescence, CHO-S two-hybrid, confirmation (AID 624378;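 active = average inhibition above a cutoff equal to the mean inhibition of all tested compounds plus one SD, cut at about 70% in these data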;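 also: 0% = DMSO in NR2E3 cells and 100% = DMSO in cells lacking NR2E3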); conditions: CHO-S mammalian two-hybrid NR2E3-NCOR, luciferase luminescence; at 3.98 µM; stronger effect = higher value
[12] = nonselective effects on VP16 transactivation – cell-based, luminescence, CHO-S, high throughput, counter-screen for NR2E3 agonist project, confirmation (AID 624379;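 active = mean inhibition above a cutoff equal to the average over all tested compounds plus one standard deviation, cut at about 70% in these data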;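 also: luciferase from a UAS reporter driven by GAL4-VP16 transactivation; 0% = DMSO with VP16-transfected cells and 100% = DMSO with cells lacking VP16; higher means less reporter light so more repression of VP16 activity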); conditions: CHO-S GAL4-VP16 luciferase reporter, at 3.98 µM, stronger effect = higher value

Chain of Steroidogenic factor 1 (Homo sapiens) (Q13285 whole entry, looked up, the tested form may be a part): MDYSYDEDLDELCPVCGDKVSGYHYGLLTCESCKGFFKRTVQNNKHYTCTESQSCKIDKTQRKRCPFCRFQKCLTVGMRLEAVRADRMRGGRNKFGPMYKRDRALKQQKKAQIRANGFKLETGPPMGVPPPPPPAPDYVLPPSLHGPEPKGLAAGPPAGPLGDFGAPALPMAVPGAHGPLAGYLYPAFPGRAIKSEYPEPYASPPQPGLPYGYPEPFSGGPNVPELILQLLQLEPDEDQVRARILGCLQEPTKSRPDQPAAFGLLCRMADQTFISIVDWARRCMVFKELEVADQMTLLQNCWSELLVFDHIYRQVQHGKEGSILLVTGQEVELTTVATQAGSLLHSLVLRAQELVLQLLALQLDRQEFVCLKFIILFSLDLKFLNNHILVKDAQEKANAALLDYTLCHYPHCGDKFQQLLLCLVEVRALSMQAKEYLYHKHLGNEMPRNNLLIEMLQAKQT
Chain of Nuclear receptor coactivator 1 (Homo sapiens) (Q15788 whole entry, looked up, the tested form may be a part): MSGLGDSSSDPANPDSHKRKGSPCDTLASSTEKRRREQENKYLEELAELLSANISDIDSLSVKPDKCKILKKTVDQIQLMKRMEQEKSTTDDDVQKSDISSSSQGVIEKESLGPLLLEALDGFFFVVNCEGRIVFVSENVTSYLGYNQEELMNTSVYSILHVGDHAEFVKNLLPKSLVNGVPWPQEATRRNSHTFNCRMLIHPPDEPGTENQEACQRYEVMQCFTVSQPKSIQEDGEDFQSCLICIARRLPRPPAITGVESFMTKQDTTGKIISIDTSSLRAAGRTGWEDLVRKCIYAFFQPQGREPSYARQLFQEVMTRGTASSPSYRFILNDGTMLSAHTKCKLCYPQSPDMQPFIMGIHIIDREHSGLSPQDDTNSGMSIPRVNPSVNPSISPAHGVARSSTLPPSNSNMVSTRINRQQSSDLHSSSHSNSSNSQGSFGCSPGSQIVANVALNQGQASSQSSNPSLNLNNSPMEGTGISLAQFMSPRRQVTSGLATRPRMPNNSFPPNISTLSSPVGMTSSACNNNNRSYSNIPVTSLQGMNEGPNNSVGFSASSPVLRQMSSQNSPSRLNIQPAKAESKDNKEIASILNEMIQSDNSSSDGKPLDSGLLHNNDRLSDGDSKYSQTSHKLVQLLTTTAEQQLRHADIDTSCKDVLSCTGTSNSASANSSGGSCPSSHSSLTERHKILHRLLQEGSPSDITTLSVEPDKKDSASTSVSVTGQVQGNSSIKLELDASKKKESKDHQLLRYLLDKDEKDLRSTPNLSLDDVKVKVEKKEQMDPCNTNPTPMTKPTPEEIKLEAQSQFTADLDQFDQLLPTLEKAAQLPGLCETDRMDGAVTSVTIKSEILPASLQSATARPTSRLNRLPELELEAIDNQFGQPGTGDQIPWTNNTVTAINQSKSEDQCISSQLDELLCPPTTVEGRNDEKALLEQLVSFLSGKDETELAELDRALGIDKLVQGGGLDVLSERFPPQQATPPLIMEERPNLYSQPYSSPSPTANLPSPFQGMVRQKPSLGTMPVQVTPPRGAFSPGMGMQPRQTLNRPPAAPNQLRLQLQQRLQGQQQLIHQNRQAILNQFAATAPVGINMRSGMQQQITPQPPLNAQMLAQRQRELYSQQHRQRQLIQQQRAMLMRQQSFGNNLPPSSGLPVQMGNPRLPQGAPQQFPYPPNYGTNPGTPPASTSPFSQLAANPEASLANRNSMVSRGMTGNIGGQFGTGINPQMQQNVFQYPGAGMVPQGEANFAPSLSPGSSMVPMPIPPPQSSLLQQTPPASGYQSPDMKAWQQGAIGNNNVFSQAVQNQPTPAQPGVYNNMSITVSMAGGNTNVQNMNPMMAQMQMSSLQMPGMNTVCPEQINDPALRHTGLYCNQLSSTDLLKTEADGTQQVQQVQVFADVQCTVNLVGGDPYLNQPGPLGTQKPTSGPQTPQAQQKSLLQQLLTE
Chain of Nuclear receptor subfamily 5 group A member 2 (Homo sapiens) (O00482 whole entry, looked up): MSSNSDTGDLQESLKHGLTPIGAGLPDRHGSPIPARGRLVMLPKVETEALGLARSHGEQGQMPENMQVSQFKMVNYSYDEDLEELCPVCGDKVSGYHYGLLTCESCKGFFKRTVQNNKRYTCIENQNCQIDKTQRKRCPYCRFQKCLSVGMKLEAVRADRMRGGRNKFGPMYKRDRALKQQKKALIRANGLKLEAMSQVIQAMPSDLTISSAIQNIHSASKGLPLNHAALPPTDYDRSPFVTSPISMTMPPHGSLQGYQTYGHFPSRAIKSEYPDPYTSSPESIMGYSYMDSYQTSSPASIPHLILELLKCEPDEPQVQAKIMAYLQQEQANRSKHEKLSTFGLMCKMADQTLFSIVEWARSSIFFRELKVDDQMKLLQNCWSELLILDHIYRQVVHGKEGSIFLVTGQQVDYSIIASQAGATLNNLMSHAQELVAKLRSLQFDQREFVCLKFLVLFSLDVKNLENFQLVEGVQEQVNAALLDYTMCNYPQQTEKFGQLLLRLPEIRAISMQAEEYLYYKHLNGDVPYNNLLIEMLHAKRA
Chain of Nuclear receptor coactivator 2 (Homo sapiens) (Q15596 whole entry, looked up, the tested form may be a part): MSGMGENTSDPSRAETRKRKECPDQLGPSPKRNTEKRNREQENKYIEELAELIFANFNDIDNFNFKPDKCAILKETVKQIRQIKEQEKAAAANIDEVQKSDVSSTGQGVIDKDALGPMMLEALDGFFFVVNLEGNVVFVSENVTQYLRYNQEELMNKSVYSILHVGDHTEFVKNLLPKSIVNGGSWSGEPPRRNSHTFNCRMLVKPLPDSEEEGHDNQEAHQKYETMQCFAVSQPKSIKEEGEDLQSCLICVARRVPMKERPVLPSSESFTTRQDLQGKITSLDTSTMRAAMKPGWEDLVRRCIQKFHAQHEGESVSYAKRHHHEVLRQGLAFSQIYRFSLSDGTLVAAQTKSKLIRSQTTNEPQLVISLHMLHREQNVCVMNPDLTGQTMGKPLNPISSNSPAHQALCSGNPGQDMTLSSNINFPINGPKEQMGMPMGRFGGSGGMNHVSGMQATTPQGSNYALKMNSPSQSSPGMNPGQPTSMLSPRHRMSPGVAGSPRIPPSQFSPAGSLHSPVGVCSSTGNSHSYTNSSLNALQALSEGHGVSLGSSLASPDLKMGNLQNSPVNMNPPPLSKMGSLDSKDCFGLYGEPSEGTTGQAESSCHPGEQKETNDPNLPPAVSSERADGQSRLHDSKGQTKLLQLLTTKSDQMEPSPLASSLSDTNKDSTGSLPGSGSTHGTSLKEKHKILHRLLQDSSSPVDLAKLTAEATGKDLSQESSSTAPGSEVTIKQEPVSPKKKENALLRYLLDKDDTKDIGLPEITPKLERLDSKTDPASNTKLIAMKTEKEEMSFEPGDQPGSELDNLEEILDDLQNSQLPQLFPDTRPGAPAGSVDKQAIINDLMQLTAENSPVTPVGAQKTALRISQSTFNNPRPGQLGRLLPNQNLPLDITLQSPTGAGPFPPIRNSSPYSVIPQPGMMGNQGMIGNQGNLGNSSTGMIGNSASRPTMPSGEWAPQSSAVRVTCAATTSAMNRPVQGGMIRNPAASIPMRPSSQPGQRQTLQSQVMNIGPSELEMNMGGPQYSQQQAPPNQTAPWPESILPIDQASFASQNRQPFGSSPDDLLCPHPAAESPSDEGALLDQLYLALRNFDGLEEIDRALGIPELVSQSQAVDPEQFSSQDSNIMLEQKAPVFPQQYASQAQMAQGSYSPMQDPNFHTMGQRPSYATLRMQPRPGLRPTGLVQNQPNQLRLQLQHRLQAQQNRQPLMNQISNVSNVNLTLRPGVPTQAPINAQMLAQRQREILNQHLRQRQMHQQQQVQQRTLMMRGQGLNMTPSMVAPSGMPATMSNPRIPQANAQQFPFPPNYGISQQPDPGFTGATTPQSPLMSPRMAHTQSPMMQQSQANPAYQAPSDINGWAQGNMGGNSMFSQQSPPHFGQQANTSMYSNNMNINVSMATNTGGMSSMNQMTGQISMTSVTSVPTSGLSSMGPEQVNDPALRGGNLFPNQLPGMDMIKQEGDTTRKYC
Chain of Photoreceptor-specific nuclear receptor (Homo sapiens) (Q9Y5X4 whole entry, looked up, the tested form may be a part): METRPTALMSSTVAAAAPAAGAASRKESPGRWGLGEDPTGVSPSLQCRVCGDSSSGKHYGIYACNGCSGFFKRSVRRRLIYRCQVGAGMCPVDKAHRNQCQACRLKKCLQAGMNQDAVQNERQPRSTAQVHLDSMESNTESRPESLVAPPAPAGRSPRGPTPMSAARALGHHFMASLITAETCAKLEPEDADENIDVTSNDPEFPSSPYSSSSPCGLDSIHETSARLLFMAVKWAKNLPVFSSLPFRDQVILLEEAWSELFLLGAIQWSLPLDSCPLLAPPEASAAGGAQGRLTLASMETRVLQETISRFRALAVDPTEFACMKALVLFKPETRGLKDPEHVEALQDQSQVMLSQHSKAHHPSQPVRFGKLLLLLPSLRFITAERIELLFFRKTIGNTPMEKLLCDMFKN
Chain of Receptor-interacting serine/threonine-protein kinase 2 (Homo sapiens) (O43353 whole entry, looked up): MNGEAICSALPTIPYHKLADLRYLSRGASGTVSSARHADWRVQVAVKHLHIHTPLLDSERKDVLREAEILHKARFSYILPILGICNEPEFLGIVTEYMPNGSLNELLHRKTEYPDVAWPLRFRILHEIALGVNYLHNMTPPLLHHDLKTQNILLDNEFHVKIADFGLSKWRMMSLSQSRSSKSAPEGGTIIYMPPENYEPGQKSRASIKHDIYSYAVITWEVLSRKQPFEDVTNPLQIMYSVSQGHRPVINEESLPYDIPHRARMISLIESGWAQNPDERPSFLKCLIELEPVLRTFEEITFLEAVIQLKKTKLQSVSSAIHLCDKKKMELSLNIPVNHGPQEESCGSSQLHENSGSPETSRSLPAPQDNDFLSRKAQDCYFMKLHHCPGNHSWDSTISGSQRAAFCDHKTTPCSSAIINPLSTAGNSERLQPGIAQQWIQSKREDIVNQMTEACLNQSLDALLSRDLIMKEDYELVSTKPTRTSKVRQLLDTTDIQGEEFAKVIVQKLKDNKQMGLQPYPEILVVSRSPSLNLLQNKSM

Q: Which results are given for `CC(=O)O[C@H]1C(=O)[C@@]2(C)C([C@H](OC(=O)c3ccccc3)[C@]3(O)C[C@H](OC(=O)[C@H](O)[C@@H](NC(=O)Cc4ccccc4)c4ccccc4)C(C)=C1C3(C)C)[C@]1(OC(C)=O)CO[C@@H]1C[C@@H]2O` (stereo partly drawn)?
A: inhibition [1]: 50.1% (active); inhibition [2]: 45.2% (active); inhibition [3]: 54.9% (active); inhibition [4]: 36.1% (active)

Q: Which inhibition [5] does the source give for `COc1cccc2cc(-c3cc(=O)oc4ccc(OC(=O)N(C)C)cc34)oc12` here?
A: -17.6%

Q: And the inhibition [6]?
A: -14.6%

Q: With `COc1ccc2c(c1)/C(=C/c1cnc[nH]1)C(=O)N2` as the molecule, how does the inhibition [5] read?
A: 13.1%

Q: And the inhibition [6]?
A: 19%

Q: And the inhibition [1]?
A: 59.4% (active)

Q: What about the inhibition [2] of the same molecule?
A: 85.8% (active)

Q: What about the inhibition [3] of the same molecule?
A: 72.9% (active)

Q: And the inhibition [4]?
A: 11.2%

Q: With `COC(=O)C12CCc3c(ccc4cc(OC)ccc34)C1=CC(=O)C2` (stereo not drawn) as the molecule, how does the inhibition [1] read?
A: 0.25%

Q: What about the inhibition [2] of the same molecule?
A: 12.9%

Q: What about the inhibition [3] of the same molecule?
A: 25.3%

Q: What about the inhibition [4] of the same molecule?
A: -1.27%

Q: What does the source list for `COc1cc2c(cc1OC)C1C(=O)c3ccc4c(c3OC1CO2)CC(C(C)C)O4` (stereo not drawn)?
A: inhibition [5]: -30.2%; inhibition [6]: 41.4% (active); inhibition [1]: 40.3% (active); inhibition [2]: 71.2% (active); inhibition [3]: 73.1% (active); inhibition [4]: 65.5% (active)

Q: With `CCOC(=O)[C@]12Cc3ccccc3[C@H]1N(C1CCCCC1)C(=O)c1cc(OC)ccc12` as the molecule, how does the inhibition [7] read?
A: 61.3% (active)

Q: And the inhibition [8]?
A: 0.28%

Q: And the inhibition [1]?
A: 55.3% (active)

Q: And the inhibition [2]?
A: 98% (active)

Q: What about the inhibition [3] of the same molecule?
A: 58.9% (active)

Q: And the inhibition [4]?
A: 85.2% (active)

Q: With `N#Cc1ccc(NC(=S)N2Cc3ccccc3-n3nncc3C2)cc1` as the molecule, how does the inhibition [1] read?
A: -5.3%

Q: And the inhibition [2]?
A: 56.4% (active)

Q: And the inhibition [3]?
A: 47.5% (active)

Q: What about the inhibition [4] of the same molecule?
A: 10.9%

Q: With `Cc1ccc2c(C)c3ccc4ccccc4c3c[n+]2c1` as the molecule, how does the inhibition [5] read?
A: 17.2%

Q: And the inhibition [6]?
A: 31.6% (active)

Q: What about the inhibition [1] of the same molecule?
A: 28.1% (active)

Q: What about the inhibition [2] of the same molecule?
A: 99.6% (active)

Q: And the inhibition [3]?
A: 39.4%

Q: What about the inhibition [4] of the same molecule?
A: 78% (active)

Q: Which inhibition [1] does the source give for `CCOC(=O)[C@]12Cc3cc(Cl)ccc3[C@H]1N(C1CCCCC1)C(=O)c1cc(OC)ccc12` here?
A: 87.5% (active)

Q: And the inhibition [2]?
A: 105% (active)

Q: What about the inhibition [3] of the same molecule?
A: 93.1% (active)

Q: What about the inhibition [4] of the same molecule?
A: 87.7% (active)

Q: What does the source list for `COc1ccc(C(c2nnnn2Cc2ccccc2)N2CCC(n3c(=O)[nH]c4ccccc43)CC2)cc1` (stereo not drawn)?
A: inhibition [5]: -42.8%; inhibition [6]: -11.4%

Q: With `O=c1[nH]c2ccccc2n1C1CCN(C(c2cccs2)c2nnnn2-c2ccc3c(c2)OCCO3)CC1` (stereo not drawn) as the molecule, how does the inhibition [5] read?
A: -26.2%

Q: What about the inhibition [6] of the same molecule?
A: 25.5% (active)

Q: For `N#Cc1ccc2nc(-c3ccc(CN4CCC(n5c(=O)[nH]c6ccccc65)CC4)cc3)c(-c3ccccc3)nc2c1`, which inhibition [1] is on record?
A: 43.8% (active)

Q: What about the inhibition [2] of the same molecule?
A: 44% (active)

Q: And the inhibition [3]?
A: 43.2% (active)

Q: And the inhibition [4]?
A: 27.1%

Q: Which inhibition [5] does the source give for `N#Cc1c(Br)n(C2OC(CO)C(O)C2O)c2ncnc(N)c12` (stereo not drawn) here?
A: 40.9%

Q: What about the inhibition [6] of the same molecule?
A: 29.9% (active)

Q: What about the inhibition [1] of the same molecule?
A: 61.8% (active)

Q: And the inhibition [2]?
A: 77.3% (active)

Q: What about the inhibition [3] of the same molecule?
A: 63.2% (active)

Q: What about the inhibition [4] of the same molecule?
A: 48.6% (active)

Q: And the inhibition [9]?
A: -16.7%

Q: What about the inhibition [10] of the same molecule?
A: 54.4% (active)

Q: Which results are given for `CCN(CC)C(=O)c1ccc(NC(=O)c2ccc(-n3cncn3)c([N+](=O)[O-])c2)cc1`?
A: inhibition [5]: -2.4%; inhibition [6]: 5.45%

Q: What does the source list for `CCOC(=O)[C@]12Cc3ccc(C)cc3[C@H]1N(C1CCCCC1)C(=O)c1cc(OC)ccc12`?
A: inhibition [1]: 77.2% (active); inhibition [2]: 104% (active); inhibition [3]: 75.1% (active); inhibition [4]: 91.8% (active)

Q: Which inhibition [5] does the source give for `CC(=O)c1cn(Cc2ccccc2F)c2ccccc12` here?
A: -1.96%

Q: What about the inhibition [6] of the same molecule?
A: 35.7% (active)

Q: With `N#CCCn1cc(C(=O)Nc2ccc([N+](=O)[O-])cc2)c(-c2ccccc2)n1` as the molecule, how does the inhibition [1] read?
A: 7.58%

Q: What about the inhibition [2] of the same molecule?
A: 35.3%

Q: What about the inhibition [3] of the same molecule?
A: 41.5%

Q: What about the inhibition [4] of the same molecule?
A: 15.5%

Q: Which inhibition [1] does the source give for `CCOC(=O)c1c(C)n(CC(O)CN2CCOCC2)c2cc(Br)c(OC)cc12` (stereo not drawn) here?
A: 22%

Q: And the inhibition [2]?
A: 57.1% (active)

Q: And the inhibition [3]?
A: 47.9% (active)

Q: And the inhibition [4]?
A: -12.2%

Q: What does the source list for `O=c1[nH]c2ccccc2n1C1CCN(Cc2ccc(-c3[nH]c4cc5ncnc5cc4nc3-c3ccccc3)cc2)CC1`?
A: inhibition [1]: 42.3% (active); inhibition [2]: 64.2% (active); inhibition [3]: 44% (active); inhibition [4]: 25%

Q: With `c1ccc2c(c1)[IH]c1ccccc1-2` as the molecule, how does the inhibition [1] read?
A: 42.4% (active)

Q: And the inhibition [2]?
A: 78.5% (active)

Q: What about the inhibition [3] of the same molecule?
A: 64.1% (active)

Q: And the inhibition [4]?
A: 72.8% (active)

Q: For `O=c1[nH]c2ccccc2n1C1CCN(C(c2cc3ccccc3o2)c2nnnn2-c2ccc3c(c2)OCCO3)CC1` (stereo not drawn), which inhibition [5] is on record?
A: -27.1%

Q: And the inhibition [6]?
A: 8.97%

Q: Which results are given for `O=C1Nc2ccccc2/C1=C/c1cnc[nH]1`?
A: inhibition [1]: 14.6%; inhibition [2]: 14.2%; inhibition [3]: 40.8%; inhibition [4]: -10.7%

Q: For `CCOC(=O)[C@]12Cc3cc(C)ccc3[C@H]1N(C1CCCCC1)C(=O)c1ccccc12`, which inhibition [1] is on record?
A: 71.1% (active)

Q: And the inhibition [2]?
A: 102% (active)

Q: What about the inhibition [3] of the same molecule?
A: 71.5% (active)

Q: What about the inhibition [4] of the same molecule?
A: 88.4% (active)

Q: For `CC(=NCc1ccc2c(c1)OCO2)c1c(O)[nH]c(=O)[nH]c1=O`, which inhibition [11] is on record?
A: 2.39%

Q: And the inhibition [12]?
A: 8.56%

Q: For `C=C1[C@@H](C)[C@H]2[C@H](Cc3ccccc3)NC(=O)[C@]23OC(=O)/C=C/[C@H](O)CCC[C@@H](C)C/C=C/[C@H]3[C@@H]1O`, which inhibition [1] is on record?
A: 52.7% (active)

Q: And the inhibition [2]?
A: 27.9%

Q: And the inhibition [3]?
A: 44.3% (active)

Q: And the inhibition [4]?
A: 27%
